The panel holds about 83,000 compounds, 20% with a hit somewhere; the sample as a whole holds those more often.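 Single-concentration screen, 48 h exposure, 96-well plates. Endpoint: percent growth. Below 10 = active.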 Unmarked numbers belong to inactive results. The source made the active and inactive calls.

Test systems include T-47D breast; BT-549 breast; MDA-MB-435 melanoma; SW-620 colon; MCF7 breast; HCT-116 colon; HCC-2998 colon; KM12 colon.
What all share (experiment): NCI-60 one-dose screen, 48 h (100 = growth as untreated, 0 = no growth, -100 = all killed)
Common to all, as to settings: 10 µM unless noted

In the case of `CC1=C2[C@@H](CC1)[C@]1(C)O[C@@](C3CCCCC3)(C[C@H]1OC(=O)CO)[C@H]2OC(=O)/C=C/c1ccccc1`, the growth is 46.1% with T-47D breast; -1.1% (active) in the assay with BT-549 breast; 95.9% in the assay on MDA-MB-435 melanoma; 86.5% with SW-620 colon; 57.6% in the assay on MCF7 breast; 76.3% with HCT-116 colon. Further, the growth in the assay with HCC-2998 colon was 81.8%; in the assay on KM12 colon, 79.6%.

Regarding `COc1cccc(CCNc2ncnc3c2ncn3Cc2nnc3c4ccccc4c(Cl)nn23)c1`, the growth in the assay on T-47D breast is 48.5%; with BT-549 breast it was 47.8%; with MDA-MB-435 melanoma, 57.5%; in the assay on SW-620 colon, 57.4%; in the assay with MCF7 breast it was 63%; in the assay on HCT-116 colon, 39.6%. For the same molecule, the growth in the assay with HCC-2998 colon is 91.9%; with KM12 colon it was 80%.

For the molecule `COc1ccc(C(=O)/C=C/c2ccc(N3CCCCC3)cc2)cc1OC`, the growth was 76.6% in the assay on T-47D breast; 87.4% in the assay on BT-549 breast; 103% with MDA-MB-435 melanoma; 102% in the assay with SW-620 colon; 90.4% in the assay on MCF7 breast; 82.7% in the assay on HCT-116 colon. For the same molecule, the growth was 107% with HCC-2998 colon and 98.9% with KM12 colon.

Regarding `COC(=O)/C=C1/SC(=Nc2ccc([N+](=O)[O-])cc2)N(CCc2c[nH]c3ccc(O)cc23)C1=O`, the growth in the assay with T-47D breast is 53.9%; in the assay with BT-549 breast it was 25.7%; with MDA-MB-435 melanoma it was 43.1%; in the assay on SW-620 colon, 85.5%; in the assay with MCF7 breast, 30.6%; with HCT-116 colon it was 14.6%. The growth in the assay with HCC-2998 colon is 20.9%; in the assay on KM12 colon it was 41.7%.

Consider `CCN1CCN(CC(=O)Nc2ccc(-c3cn4c(n3)sc3cc(Oc5ccnc(C(=O)NC)c5)ccc34)cc2)CC1`, for which the growth was 32.8% with T-47D breast; 57.2% in the assay with BT-549 breast; 10.1% in the assay on MDA-MB-435 melanoma; 8.44% (active) with SW-620 colon; 80.2% with MCF7 breast; 1.48% (active) in the assay with HCT-116 colon. Besides, the growth was 117% with HCC-2998 colon and 75.6% in the assay with KM12 colon.

Turning to `CCOc1cccc(/C=N/NC(=O)c2cccc(Nc3ccnc(C(F)(F)F)c3)c2)c1O`, the growth with T-47D breast is 27.6%; in the assay on BT-549 breast, 48.5%; in the assay with MDA-MB-435 melanoma it was 34.4%; in the assay on SW-620 colon it was 36.6%; in the assay with MCF7 breast, 17.4%; in the assay with HCT-116 colon it was 13%. Moreover, the growth in the assay with HCC-2998 colon is 43.5%; in the assay with KM12 colon, 38.9%.

In the case of `Cc1c(CC(=S)N2CCOCC2)nnn1-c1cccc(C(F)(F)F)c1`, the growth is 103% with T-47D breast; 112% in the assay on BT-549 breast; 103% with MDA-MB-435 melanoma; 99.9% with SW-620 colon; 104% with MCF7 breast; 102% in the assay with HCT-116 colon. In addition, the growth in the assay with HCC-2998 colon is 119%; in the assay on KM12 colon it was 105%.

As to `O=C(NNC(=O)c1ccc(NC(=O)c2ccccn2)cc1)Nc1ccc2ccccc2c1`, the growth in the assay on T-47D breast was 106%; in the assay with BT-549 breast it was 107%; in the assay on MDA-MB-435 melanoma, 110%; with SW-620 colon it was 116%; in the assay with MCF7 breast it was 96%; in the assay on HCT-116 colon it was 102%. Further, the growth in the assay with HCC-2998 colon was 121%; with KM12 colon, 102%.

Take `COc1cc(-c2nc3sccn3c2-c2ccnc(NCCNS(=O)(=O)c3ccc(Cl)cc3)n2)ccc1F`: the growth with T-47D breast is 1.61% (active); in the assay with BT-549 breast, 30.9%; with MDA-MB-435 melanoma it was 9.48% (active); in the assay with SW-620 colon, 50.6%; with MCF7 breast, 17.7%; with HCT-116 colon, 20.9%. Further, the growth in the assay on HCC-2998 colon was 66.5%; in the assay with KM12 colon it was 17%.

Regarding `CCN1CCN(C(=O)[C@]23CC[C@@H](C)[C@H](C)[C@@H]2C2=CC[C@@H]4[C@@]5(C)C/C(=C/c6cccnc6)C(=O)C(C)(C)[C@@H]5CC[C@@]4(C)[C@]2(C)CC3)CC1`, the growth in the assay with T-47D breast was 22%; with BT-549 breast, 41.2%; in the assay with MDA-MB-435 melanoma it was 24%; with SW-620 colon it was 13.3%; with MCF7 breast, 8.54% (active); in the assay on HCT-116 colon it was 10.3%. Besides, the growth was 19.6% in the assay on HCC-2998 colon and 18.2% with KM12 colon.

Take `COc1ccc(/C=C(/C(=O)n2cnnn2)c2cc(OC)c(OC)c(OC)c2)cc1`: the growth in the assay with T-47D breast is 43.1%; in the assay on BT-549 breast, 38.2%; in the assay with MDA-MB-435 melanoma it was -50.3% (active); in the assay with SW-620 colon, 21.2%; with MCF7 breast, 16.2%; in the assay with HCT-116 colon, 13.7%. Further, the growth with HCC-2998 colon was 28.2%; in the assay on KM12 colon, 17.7%.

Turning to `O=C(Oc1ccc(CCl)cc1)c1ccccc1`, the growth in the assay on T-47D breast is -35.1% (active); in the assay with BT-549 breast it was -97.9% (active); in the assay with MDA-MB-435 melanoma it was -88.7% (active); in the assay on SW-620 colon, -49% (active); with MCF7 breast, -58.2% (active); with HCT-116 colon it was -84.7% (active). Also, the growth was -75% (active) in the assay on HCC-2998 colon and -79.1% (active) in the assay on KM12 colon.

As to `COc1cccc(-c2cc(-c3cccc(Cl)c3)c(C#N)c(=O)[nH]2)c1`, the growth in the assay with T-47D breast is 80.1%; in the assay on BT-549 breast, 53.5%; in the assay with MDA-MB-435 melanoma, 4.96% (active); in the assay with SW-620 colon it was 49.3%; with MCF7 breast, 55.5%; in the assay with HCT-116 colon, 73.9%. Further, the growth with HCC-2998 colon is 98.7%; with KM12 colon, 57.5%.

`NC(=O)c1c(NC(=O)c2cccs2)sc2c1CCC(=O)C2`: the growth in the assay with T-47D breast was 8.16% (active); in the assay on BT-549 breast it was 8.21% (active); in the assay with MDA-MB-435 melanoma, 43.7%; with SW-620 colon, 15.1%; with MCF7 breast, 45.1%; with HCT-116 colon, 4.11% (active). The growth in the assay on HCC-2998 colon was 72.9%; in the assay on KM12 colon, 20.3%.

For the origin of these results see PubChem BioAssay (NCI).
